In PubChem BioAssay (Tox21):
Inconclusive results are not listed. A call without a number means that no potency is given here. More than one record can exist for a structure, and the calls need not agree. Activity calls are given as the source filed them. Unless noted, calls come from the whole dose curve; as a rule, active = well fitted curve in the direction sought with a large enough effect in the repeat runs; inconclusive = weak or mixed curves; inactive = no such curve, though single readings can be large; an effect the other way counts as inactive or inconclusive.

How the values were obtained:
[1] = molecular target: Thyrotropin-releasing hormone receptor (Homo sapiens) (UniProt P34981); test: qHTS assay to identify small molecule agonists of the thyrotropin-releasing hormone receptor (TRHR) signaling pathway (AID 1346891; calls by dose curve;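 note: HEK293 cells expressing TRHR with calcium dye readout; series mostly up to about 58 µM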)
Chain of Thyrotropin-releasing hormone receptor (Homo sapiens) (P34981 whole entry, looked up): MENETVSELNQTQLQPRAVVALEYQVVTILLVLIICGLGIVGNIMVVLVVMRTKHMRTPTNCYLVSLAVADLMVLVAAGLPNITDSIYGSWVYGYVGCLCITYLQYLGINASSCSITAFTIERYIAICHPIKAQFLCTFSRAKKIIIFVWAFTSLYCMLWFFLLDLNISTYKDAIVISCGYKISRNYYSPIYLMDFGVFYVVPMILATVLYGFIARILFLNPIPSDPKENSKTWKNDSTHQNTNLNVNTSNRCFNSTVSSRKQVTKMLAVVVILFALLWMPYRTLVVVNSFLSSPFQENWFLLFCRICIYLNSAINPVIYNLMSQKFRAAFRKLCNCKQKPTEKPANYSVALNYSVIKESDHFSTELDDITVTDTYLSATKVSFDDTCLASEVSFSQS
Summary of the method: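 Kinetic fluorescence (3 min, 1 s intervals) reported intracellular calcium after compound transfer onto TRHR-Hek293 cells pre-loaded with dye for 2 h at 37 °C.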

[2] = Human pregnane X receptor (PXR) small molecule agonists, qHTS cell viability counter screen (AID 1346977); note: nearly all actives have a fitted effect of over 50% in size
Summary of the method: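 HepG2 cells stably carrying the PXR-Luc reporter are cultured with 5% charcoal-stripped FBS and treated with compounds for 24hr. CellTiter-Fluor is added at 23hr and fluorescence is read after 1hr.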

[3] = Caspase-3/7 induction in HepG2 cells by small molecules, qHTS assay (AID 1346978); note: nearly all actives have a fitted effect of over 15% in size
Summary of the method: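 Caspase-3/7 induction was measured by Caspase-Glo 3/7 luminescence (30 min, room temperature) after a 17 hr compound exposure of wild-type HepG2 cells seeded at 2,000 per well and pre-incubated 5 hr.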

[4] = Caspase-3/7 induction in CHO-K1 cells by small molecules, qHTS cell viability counter screen (AID 1346979); note: nearly all actives have a fitted effect of over 35% in size
Summary of the method: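 Seeding: 1,500 CHO-K1 cells/well. Rest: 5hr, 37C. Treatment: compounds in DMSO, 16hr. Read: CellTiter-Fluor, 1hr, fluorescence.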

[5] = Caspase-3/7 induction in CHO-K1 cells by small molecules, qHTS assay (AID 1346980); note: nearly all actives have a fitted effect of over 15% in size
Summary of the method: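 Luminescent Caspase-Glo 3/7 read (30min, room temperature) quantified apoptosis induction. Cells were wild-type CHO-K1, treated with compound for 17hr at 37 C and 5% CO2.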

[6] = Caspase-3/7 induction in HepG2 cells by small molecules, qHTS cell viability counter screen (AID 1346981); note: series mostly up to about 92 µM; nearly all actives have a fitted effect of over 30% in size
Summary of the method: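 Counter screen for cytotoxicity: HepG2 exposed 16 hr to compounds, then CellTiter-Fluor viability signal (fluorescence, 1 hr reagent incubation).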

[7] = molecular target: Nuclear receptor subfamily 1 group I member 2 (Homo sapiens) (UniProt O75469); test: Human pregnane X receptor (PXR) small molecule agonists, qHTS assay (AID 1346982); note: nearly all actives have a fitted effect of over 35% in size; note: potency is the fitted concentration of half-maximal effect
Chain of Nuclear receptor subfamily 1 group I member 2 (Homo sapiens) (O75469 whole entry, looked up): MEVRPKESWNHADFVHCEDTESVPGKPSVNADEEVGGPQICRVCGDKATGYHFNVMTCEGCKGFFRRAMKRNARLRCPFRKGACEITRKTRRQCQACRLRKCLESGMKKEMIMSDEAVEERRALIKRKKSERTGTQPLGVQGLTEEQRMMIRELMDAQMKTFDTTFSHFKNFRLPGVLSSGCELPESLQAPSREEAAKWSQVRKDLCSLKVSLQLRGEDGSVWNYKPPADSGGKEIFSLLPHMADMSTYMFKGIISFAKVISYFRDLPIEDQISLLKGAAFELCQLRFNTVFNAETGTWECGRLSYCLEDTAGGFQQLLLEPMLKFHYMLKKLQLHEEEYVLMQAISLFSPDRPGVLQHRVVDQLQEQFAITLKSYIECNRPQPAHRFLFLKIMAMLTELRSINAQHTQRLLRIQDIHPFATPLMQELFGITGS
Summary of the method: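 Luminescence (ONE-Glo, 30 min RT) after 24 hr compound exposure of PXR-Luc HepG2 cells; cells rested 5 hr post-plating in 5% charcoal-stripped FBS medium.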

[8] = molecular target: Nuclear receptor subfamily 1 group I member 2 (Rattus norvegicus) (UniProt Q9R1A7); test: Rat pregnane X receptor (rPXR) activation by small molecules, qHTS assay (AID 1346983); conditions: rPXR luciferase reporter cells, One-Glo luminescence, 24 h; stronger effect = higher value; note: nearly all actives have a fitted effect of over 20% in size
Chain of Nuclear receptor subfamily 1 group I member 2 (Rattus norvegicus) (Q9R1A7 whole entry, looked up): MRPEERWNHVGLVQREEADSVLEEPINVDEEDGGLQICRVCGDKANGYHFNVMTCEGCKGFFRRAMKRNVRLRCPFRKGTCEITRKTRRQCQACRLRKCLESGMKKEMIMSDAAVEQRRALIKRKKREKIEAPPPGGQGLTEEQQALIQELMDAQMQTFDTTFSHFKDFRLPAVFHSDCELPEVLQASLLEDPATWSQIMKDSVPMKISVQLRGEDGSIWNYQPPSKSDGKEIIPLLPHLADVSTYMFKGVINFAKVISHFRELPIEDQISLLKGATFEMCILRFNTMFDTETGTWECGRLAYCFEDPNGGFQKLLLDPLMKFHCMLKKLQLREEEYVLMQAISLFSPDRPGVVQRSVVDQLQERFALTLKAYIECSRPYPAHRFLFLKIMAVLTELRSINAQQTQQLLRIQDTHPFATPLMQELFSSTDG
Summary of the method: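 Luminescent readout (One-Glo luciferase, 30 min room temperature) followed 24 hr compound treatment at 37 C of rPXR cells plated 2,000 per well and preincubated 5hr; qHTS format with compounds delivered in DMSO.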

[9] = molecular target: Nuclear receptor subfamily 1 group I member 2 (Homo sapiens) (UniProt O75469); test: CYP3A4 induction through human pregnane X receptor (PXR) by small molecules, qHTS assay (AID 1346984); note: nearly all actives have a fitted effect of over 40% in size; note: potency is the fitted concentration of half-maximal effect
Summary of the method: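 DPX-2 reporter cells; 24h cpd, 37C; Luciferin-IPA 3uM final x3h; One-Glo 30 min RT; lumi read.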

[10] = molecular target: Nuclear receptor subfamily 1 group I member 2 (Homo sapiens) (UniProt O75469); test: Human pregnane X receptor (PXR) activation by small molecules, qHTS assay (AID 1346985); note: nearly all actives have a fitted effect of over 40% in size; note: potency is the fitted concentration of half-maximal effect
Summary of the method: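 DPX-2 cells (HepG2 co-transfected with a PXR response element and a CYP3A4-promoter luciferase construct) were seeded at 2,000 per well, rested 5 hr at 37C, then exposed to DMSO-dissolved compounds for 24 hr. Activation was read as luciferase luminescence.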

SMILES | outcome [1] | Potency [2] | Potency [3] | Potency [4] | outcome [5] | Potency [6] | Potency [7] | max activation [8] | Potency [9] | Potency [10] | activation [1] | activity change, negative = cytotoxicity [2] | caspase activation [3] | caspase-3/7 activation [5] | activity change, negative = cytotoxicity [6] | activation [7]
CCCCC(CC)COC(=O)c1ccccc1O (configuration not stated) | inactive | inactive | inactive | inactive | inactive | inactive | inactive | -4.33% (inactive) | inactive | inactive | – | – | – | – | – | –
O=C(O)c1ccccc1OP(=O)(O)O | inactive | inactive | inactive | inactive | inactive | inactive | inactive | – | – | – | – | – | – | – | – | –
CCCCCCCCCCCC | inactive | inactive | inactive | inactive | inactive | inactive | inactive | – | – | – | – | – | – | – | – | –
CC(=O)OC/C=C(\C)CC/C=C(\C)CCC=C(C)C | inactive | inactive | inactive | inactive | inactive | inactive | 61.1 µM (active) and inactive | – | – | – | – | – | – | – | – | –
CCOC(C)(C)C | inactive | inactive | inactive | inactive | inactive | inactive | inactive | – | – | – | – | – | – | – | – | –
Cn1cc(S(C)=O)c(=O)c2ccc(F)cc21 (configuration not stated) | inactive | inactive | inactive | inactive | inactive | inactive | inactive | – | – | – | – | – | – | – | – | –
O=C[C@H](O)[C@@H](O)[C@H](O)[C@H](O)CO | inactive | inactive | inactive | inactive | inactive | inactive | inactive | – | – | – | – | – | – | – | – | –
CCc1ccc(O)c(OC)c1 | inactive | inactive | inactive | inactive | inactive | inactive | inactive | – | – | – | – | – | – | – | – | –
CCCN(CCC)CCc1cccc2c1CC(=O)N2 | inactive | inactive | inactive | inactive | inactive | inactive | inactive | – | – | – | – | – | – | – | – | –
c1cnc(N2CCN(Cc3ccc4c(c3)OCO4)CC2)nc1 | inactive | inactive | inactive | inactive | inactive | inactive | inactive | – | – | – | – | – | – | – | – | –
CC(=O)N(CC(O)CO)c1c(I)c(C(=O)NCCO)c(I)c(C(=O)NCC(O)CO)c1I (configuration not stated) | inactive | inactive | inactive | inactive | inactive | inactive | inactive | – | – | – | – | – | – | – | – | –
CCc1nccnc1CC | – | – | – | inactive | – | – | – | – | – | – | 0.11% [at 11.8 µM] (inactive) | -1.38% [at 19 µM] (inactive) | 0.2% [at 19 µM] (inactive) | -0.427% [at 19 µM] (inactive) | -4.23% [at 19 µM] (inactive) | -0.742% [at 19 µM] (inactive)
OC[C@]1(O)OC[C@@H](O)[C@H](O)[C@@H]1O | inactive | inactive | inactive | inactive | inactive | inactive | inactive | – | – | – | – | – | – | – | – | –
N=C(N)c1ccccc1 | inactive | inactive | inactive | inactive | inactive | inactive | inactive | – | – | – | – | – | – | – | – | –
Nc1c2c(nc3ccccc13)CCCC2O (configuration not stated) | inactive | inactive | inactive | inactive | inactive | inactive | inactive | – | – | – | – | – | – | – | – | –
CCN1CCC[C@H]1CNC(=O)c1cc(S(N)(=O)=O)ccc1OC | inactive | inactive | inactive | inactive | inactive | inactive | – | -2.59% (inactive) | – | – | – | – | – | – | – | –
CC(C[N+](C)(C)C)OC(N)=O (configuration not stated) | inactive | inactive | inactive | inactive | inactive | inactive | inactive | 0.875% (inactive) | inactive | inactive | – | – | – | – | – | –
Nc1nc2c(ncn2COC(CO)CO)c(=O)[nH]1 | inactive | inactive | inactive | inactive | inactive | inactive | inactive | 0.872% (inactive) | inactive | inactive | – | – | – | – | – | –
CCO/C([O-])=N/c1c[n+](N2CCOCC2)no1 | inactive | inactive | inactive | inactive | inactive | inactive | inactive | 0.703% (inactive) | inactive | inactive | – | – | – | – | – | –
C[N+](C)(C)CC(O)CC(=O)[O-] (configuration not stated) | inactive | inactive | inactive | inactive | inactive | inactive | – | 7.16% (inactive) | – | – | – | – | – | – | – | –
CC(=O)OCC(CCn1cnc2cnc(N)nc21)COC(C)=O | inactive | inactive | inactive | inactive | inactive | inactive | inactive | -0.776% (inactive) | inactive | inactive | – | – | – | – | – | –
O=C(CCCN1CCN(c2ccccn2)CC1)c1ccc(F)cc1 | inactive | inactive | inactive | inactive | inactive | inactive | 6.68 µM (active) | 0.0374% (inactive) | 12.6 µM (active) | 10 µM (active) | – | – | – | – | – | –
Cc1c(NC(C)C)c(=O)n(-c2ccccc2)n1C | inactive | inactive | inactive | inactive | inactive | inactive | inactive | -1.85% (inactive) | inactive | inactive | – | – | – | – | – | –
NS(=O)(=O)c1cc(C(=O)O)cc(N2CCCC2)c1Oc1ccccc1 | inactive | inactive | inactive | inactive | inactive | inactive | inactive | 1.61% (inactive) | inactive | inactive | – | – | – | – | – | –
N=C(N)c1ccc2cc(OC(=O)c3ccc(N=C(N)N)cc3)ccc2c1 | inactive | inactive | inactive | inactive | inactive | inactive | inactive | -2.79% (inactive) | inactive | inactive | – | – | – | – | – | –
Nc1ccc(S(=O)(=O)Nc2ccnn2-c2ccccc2)cc1 | – | – | – | inactive | – | – | – | 8.45% (inactive) | inactive | inactive | -0.182% [at 11.8 µM] (inactive) | -0.0622% [at 19 µM] (inactive) | 0.58% [at 19 µM] (inactive) | 1.89% [at 19 µM] (inactive) | -0.388% [at 19 µM] (inactive) | -6.08% [at 19 µM] (inactive)
